Results reported in PubChem BioAssay (EPA / NIEHS).
Calls of active or inactive are those of the source. How the source made its calls: active means hit-call score of the fitted dose curve at least 0.9, where 1 is the maximum; inactive means score below 0.9.

How the values were obtained:
[1] = ATG_ISRE_CIS: Attagene CIS-FACTORIAL HepG2 Assay for human Interferon Regulatory Factor 1 (IRF1) binding to an Interferon-Stimulated Response Element (ISRE) (AID 2282948); conditions: HepG2 ISRE cis-reporter (Attagene), mRNA transcription readout; actives raise or lower the signal
Outline: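 HepG2 cells transiently transfected with multiplexed cis-promoter reporter units; after 24 h compound exposure, reporter mRNA quantified by RT-PCR, FAM labelling, HpaI digestion and capillary electrophoresis. Bidirectional fit versus DMSO baseline.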

[2] = ATG_M_32_CIS: Attagene CIS-FACTORIAL HepG2 Assay for M32 Transcription Factor (Internal Marker) (AID 2282949); conditions: HepG2 Attagene cis-factorial M32 reporter, mRNA; actives raise or lower the signal;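 further: background control marker of the multiplexed CIS panel rather than a real target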
Outline: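 Following 24 h chemical exposure of HepG2 cells transiently expressing cis-promoter reporter constructs, reporter transcript levels were determined by RT-PCR with fluorescent labelling and capillary electrophoresis, then fitted bidirectionally against DMSO.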

[3] = ATG_M_06_CIS: Attagene CIS-FACTORIAL HepG2 Assay for M06 Transcription Factor (Internal Marker) (AID 2282950); conditions: HepG2 Attagene CIS-FACTORIAL M06 internal marker reporter; actives raise or lower the signal
Outline: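 Measured 24 h post-dosing in transiently transfected HepG2 cells, this internal-marker endpoint reports reporter mRNA via RT-PCR with fluorescent primer extension and capillary electrophoresis. DMSO served as negative control and baseline for bidirectional fitting.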

[4] = target: Hypoxia-inducible factor 1-alpha (Homo sapiens) (UniProt Q16665); assay: ATG_HIF1a_CIS: Attagene CIS-FACTORIAL HepG2 Assay for human Hypoxia Inducible Factor 1 (HIF1A) (AID 2282951); conditions: HepG2 Attagene cis-factorial HIF1a reporter transcription; actives raise or lower the signal
Outline: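 Activity is fitted in both directions relative to DMSO. Reporter transcripts are read by RT-PCR, fluorescent primer extension and capillary electrophoresis after 24 h chemical treatment. The cells are HepG2 carrying transiently transfected cis-element-driven reporter units responding to endogenous factors.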

[5] = target: Hepatocyte nuclear factor 6 (Homo sapiens) (UniProt Q9UBC0); assay: ATG_HNF6_CIS: Attagene CIS-FACTORIAL HepG2 Assay for human Hepatocyte Nuclear Factor 6 (HNF6) (AID 2282952); conditions: HepG2 Attagene cis-factorial HNF6 reporter transcription; actives raise or lower the signal
Outline: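 HepG2, transient MRTU transfection (cis promoters); 24 h chemical exposure; total RNA → oligo(dT) RT → PCR → 6-FAM labelling → HpaI cut → CE; bidirectional fit vs DMSO.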

[6] = target: Heat shock factor protein 1 (Homo sapiens) (UniProt Q00613); assay: ATG_HSE_CIS: Attagene CIS-FACTORIAL HepG2 Assay for human Heat Shock Transcription Factor 1 (HSE) (AID 2282953); conditions: HepG2 HSE cis-reporter, Attagene RNA transcription; actives raise or lower the signal
Outline: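 Reporter mRNA induction in HepG2 is measured 24 h after dosing, using transiently transfected multiplexed cis-regulated reporter units. Signal comes from capillary electrophoresis of labelled RT-PCR products, with DMSO as negative control.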

[7] = ATG_MRE_CIS: Attagene CIS-FACTORIAL HepG2 Assay for human Metal Responsive Element (MRE) (AID 2282954); conditions: HepG2 MRE cis-reporter transcription, Attagene multiplex; actives raise or lower the signal
Outline: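 Fluorescent reporter fragments separated by capillary electrophoresis give mRNA induction for the MRE unit after 24 h treatment of transfected HepG2 cells. Endogenous transcription-factor activity is read; DMSO serves as negative control and baseline.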

[8] = ATG_PBREM_CIS: Attagene CIS-FACTORIAL HepG2 Assay for human Phenobarbital-responsive Enhancer Module (PBREM) (AID 2282955); conditions: HepG2 PBREM cis-reporter, Attagene multiplexed transcription; actives raise or lower the signal
Outline: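 Endogenous transcription factor activity was read from reporter transcripts in transiently transfected human HepG2 liver cells after 24 h dosing. RT-PCR products were fluorescently labelled, HpaI-cut and sized by capillary electrophoresis; activity fitted bidirectionally against DMSO baseline.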

[9] = ATG_PXRE_CIS: Attagene CIS-FACTORIAL HepG2 Assay for human Pregnane X Receptor Element (PXRE) (AID 2282957); conditions: HepG2 Attagene CIS-FACTORIAL PXRE reporter, mRNA; actives raise or lower the signal
Outline: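 Transfect HepG2 with MRTUs (cis promoter elements); dose chemical, incubate 24 h; isolate RNA, RT with oligo(dT), PCR, 6-FAM label, HpaI cut, CE. Gain/loss fit vs DMSO.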

[10] = ATG_PPRE_CIS: Attagene CIS-FACTORIAL HepG2 Assay for human Peroxisome Proliferator-activated Response Element (PPRE) (AID 2282958); conditions: HepG2 PPRE cis-element reporter, Attagene transcription factor profiling; actives raise or lower the signal
Outline: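 Endogenous PPRE-driven transcription is measured in HepG2 cells carrying transfected multi-reporter constructs. Reporter transcripts are quantified by RT-PCR, HpaI digestion and capillary electrophoresis 24 h after dosing. DMSO baseline, bidirectional fit.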

[11] = ATG_RORE_CIS: Attagene CIS-FACTORIAL HepG2 Assay for human RAR-related Orphan Receptor Element (RORE) (AID 2282959); conditions: HepG2 Attagene cis-factorial RORE reporter, mRNA; actives raise or lower the signal
Outline: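 RORE reporter transcripts reflecting endogenous factor activity were read after 24 h compound exposure of transfected HepG2 cells, using reverse transcription, PCR, fluorescent labelling and capillary electrophoresis sizing. Gain or loss fitted against DMSO.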

[12] = ATG_Sox_CIS: Attagene CIS-FACTORIAL HepG2 Assay for human SRY-box transcription factor (SOX) (AID 2282960); conditions: HepG2 Attagene cis-factorial SOX reporter, mRNA; actives raise or lower the signal
Outline: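 Reporter transcripts, measured by RT-PCR and capillary electrophoresis of labelled fragments, report endogenous SOX transcription factor activity. Transiently transfected human HepG2 cells receive chemical for 24 h; changes in either direction are fitted relative to DMSO.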

[13] = target: Transcription factor Sp1 (Homo sapiens) (UniProt P08047); assay: ATG_Sp1_CIS: Attagene CIS-FACTORIAL HepG2 Assay for human Specificity Protein 1 (Sp1) (AID 2282961); conditions: HepG2 Sp1 cis-reporter transcription, actives raise or lower the signal
Outline: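 Read-out is reporter transcript level, measured by RT-PCR and fluorescent capillary electrophoresis after 24 h chemical treatment. System: transiently transfected HepG2 cells reporting endogenous transcription factor activity; gain or loss fitted against DMSO baseline.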

[14] = ATG_SREBP_CIS: Attagene CIS-FACTORIAL HepG2 Assay for human Sterol Regulatory Element Binding (SREBP) (AID 2282962); conditions: HepG2 Attagene cis-factorial SREBP reporter, mRNA; actives raise or lower the signal
Outline: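 HepG2 cells transiently transfected with multiplexed cis-element reporter units report endogenous transcription factor activity. After 24 h of chemical exposure, reporter mRNA was quantified by RT-PCR, 6-FAM labelling, HpaI digestion and capillary electrophoresis; bidirectional fits used DMSO as baseline.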

[15] = target: Signal transducer and activator of transcription 3 (Homo sapiens) (UniProt P40763); assay: ATG_STAT3_CIS: Attagene CIS-FACTORIAL HepG2 Assay for human Signal Transducer and Activator of Transcription 3 (STAT3) (AID 2282963); conditions: HepG2, Attagene cis-factorial STAT3 reporter transcription; actives raise or lower the signal
Outline: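 Values derive from bidirectional fits relative to DMSO of reporter mRNA levels, measured by RT-PCR with capillary electrophoresis, in HepG2 cells carrying transiently transfected cis-regulated reporter units and exposed 24 h.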

[16] = ATG_TA_CIS: Attagene CIS-FACTORIAL HepG2 Assay for human TA Basal Promoter (AID 2282964); conditions: HepG2 Attagene CIS-factorial TA basal promoter reporter; actives raise or lower the signal
Outline: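 Cis-factorial format in HepG2: reporters report endogenous factors, not chimeric Gal4 fusions. After 24 h treatment, reporter transcripts were measured by RT-PCR-capillary electrophoresis fluorescence, analysed bidirectionally versus DMSO.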

[17] = ATG_TCF_b_cat_CIS: Attagene CIS-FACTORIAL HepG2 Assay for human T-Cell-Factor with beta-catenin (TCF/b-cat) (AID 2282965); conditions: HepG2 TCF/beta-catenin cis-reporter transcription, actives raise or lower the signal
Outline: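 HepG2, transient MRTU transfection, cis-element-driven reporters (endogenous TFs). 24 h compound exposure. Readout: reporter mRNA by RT-PCR + 6-FAM primer extension, HpaI digest, capillary electrophoresis. Gain/loss fit vs DMSO baseline.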

[18] = ATG_GRE_CIS: Attagene CIS-FACTORIAL HepG2 Assay for human Glucocorticoid Response Elements (GRE) (AID 2282947); conditions: HepG2 GRE cis-reporter, Attagene multiplex mRNA; actives raise or lower the signal
Outline: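 Endogenous transcription factor activity is read through cis-element reporter constructs transiently transfected into HepG2 cells. After 24 h treatment, labelled RT-PCR products are resolved by capillary electrophoresis; DMSO sets baseline for bidirectional curve fitting.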

[19] = target: Paired box protein Pax-6 (Homo sapiens) (UniProt P26367); assay: ATG_Pax6_CIS: Attagene CIS-FACTORIAL HepG2 Assay for human Paired Box 6 (PAX6) (AID 2282956); conditions: HepG2 CIS-FACTORIAL PAX6 reporter transcription, RNA readout; actives raise or lower the signal
Outline: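 HepG2 cells transiently transfected with multiplexed cis-promoter reporter units (endogenous TF activity) were dosed for 24 h. Reporter mRNA was quantified by RT-PCR, 6-FAM labeling, HpaI digestion and capillary electrophoresis; bidirectional fitting versus DMSO baseline.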

Measured: AC50

Chain of Hypoxia-inducible factor 1-alpha (Homo sapiens) (Q16665 whole entry, looked up): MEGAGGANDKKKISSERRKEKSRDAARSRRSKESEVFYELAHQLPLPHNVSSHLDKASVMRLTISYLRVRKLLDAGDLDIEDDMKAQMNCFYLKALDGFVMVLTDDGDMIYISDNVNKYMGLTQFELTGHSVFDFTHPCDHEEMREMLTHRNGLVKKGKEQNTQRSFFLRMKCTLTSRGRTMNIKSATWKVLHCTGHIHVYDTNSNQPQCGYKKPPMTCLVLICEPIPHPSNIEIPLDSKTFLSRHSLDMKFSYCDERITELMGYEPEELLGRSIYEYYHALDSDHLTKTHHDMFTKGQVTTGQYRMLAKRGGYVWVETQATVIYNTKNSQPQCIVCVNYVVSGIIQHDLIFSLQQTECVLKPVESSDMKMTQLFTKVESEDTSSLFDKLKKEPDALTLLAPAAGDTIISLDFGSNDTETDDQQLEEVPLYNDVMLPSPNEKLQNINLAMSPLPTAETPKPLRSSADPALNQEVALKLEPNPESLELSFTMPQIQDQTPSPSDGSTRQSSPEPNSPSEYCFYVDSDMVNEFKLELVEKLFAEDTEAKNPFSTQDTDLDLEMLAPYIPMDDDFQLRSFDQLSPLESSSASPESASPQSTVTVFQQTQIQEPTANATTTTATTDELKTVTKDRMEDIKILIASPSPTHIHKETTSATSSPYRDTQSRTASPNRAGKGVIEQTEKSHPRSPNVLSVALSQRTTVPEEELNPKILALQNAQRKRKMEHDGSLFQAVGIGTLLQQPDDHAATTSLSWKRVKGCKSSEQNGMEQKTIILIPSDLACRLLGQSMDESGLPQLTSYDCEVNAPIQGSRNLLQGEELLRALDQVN
Chain of Hepatocyte nuclear factor 6 (Homo sapiens) (Q9UBC0 whole entry, looked up): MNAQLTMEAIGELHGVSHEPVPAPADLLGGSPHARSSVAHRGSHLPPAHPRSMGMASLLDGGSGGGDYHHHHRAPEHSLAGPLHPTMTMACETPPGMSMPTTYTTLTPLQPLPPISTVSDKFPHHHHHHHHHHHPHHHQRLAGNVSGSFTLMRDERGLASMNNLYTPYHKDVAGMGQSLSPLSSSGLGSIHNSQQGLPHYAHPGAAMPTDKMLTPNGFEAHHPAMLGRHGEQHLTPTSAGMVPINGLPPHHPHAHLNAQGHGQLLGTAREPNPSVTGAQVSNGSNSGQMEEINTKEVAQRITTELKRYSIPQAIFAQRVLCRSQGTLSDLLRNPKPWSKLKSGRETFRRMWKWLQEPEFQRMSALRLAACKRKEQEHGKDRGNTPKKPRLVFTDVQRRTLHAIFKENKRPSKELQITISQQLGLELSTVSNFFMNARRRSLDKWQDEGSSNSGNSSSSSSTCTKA
Chain of Paired box protein Pax-6 (Homo sapiens) (P26367 whole entry, looked up): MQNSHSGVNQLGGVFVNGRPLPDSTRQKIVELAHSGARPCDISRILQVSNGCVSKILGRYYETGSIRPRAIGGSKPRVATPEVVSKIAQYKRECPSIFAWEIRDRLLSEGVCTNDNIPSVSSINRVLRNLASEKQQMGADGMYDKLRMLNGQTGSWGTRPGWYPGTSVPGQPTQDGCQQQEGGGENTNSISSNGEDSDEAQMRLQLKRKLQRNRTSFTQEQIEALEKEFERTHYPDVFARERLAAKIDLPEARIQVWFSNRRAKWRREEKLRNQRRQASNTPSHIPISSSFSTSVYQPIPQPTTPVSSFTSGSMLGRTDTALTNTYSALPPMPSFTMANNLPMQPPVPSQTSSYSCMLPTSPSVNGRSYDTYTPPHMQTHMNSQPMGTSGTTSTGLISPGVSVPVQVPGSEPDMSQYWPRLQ
Chain of Signal transducer and activator of transcription 3 (Homo sapiens) (P40763 whole entry, looked up): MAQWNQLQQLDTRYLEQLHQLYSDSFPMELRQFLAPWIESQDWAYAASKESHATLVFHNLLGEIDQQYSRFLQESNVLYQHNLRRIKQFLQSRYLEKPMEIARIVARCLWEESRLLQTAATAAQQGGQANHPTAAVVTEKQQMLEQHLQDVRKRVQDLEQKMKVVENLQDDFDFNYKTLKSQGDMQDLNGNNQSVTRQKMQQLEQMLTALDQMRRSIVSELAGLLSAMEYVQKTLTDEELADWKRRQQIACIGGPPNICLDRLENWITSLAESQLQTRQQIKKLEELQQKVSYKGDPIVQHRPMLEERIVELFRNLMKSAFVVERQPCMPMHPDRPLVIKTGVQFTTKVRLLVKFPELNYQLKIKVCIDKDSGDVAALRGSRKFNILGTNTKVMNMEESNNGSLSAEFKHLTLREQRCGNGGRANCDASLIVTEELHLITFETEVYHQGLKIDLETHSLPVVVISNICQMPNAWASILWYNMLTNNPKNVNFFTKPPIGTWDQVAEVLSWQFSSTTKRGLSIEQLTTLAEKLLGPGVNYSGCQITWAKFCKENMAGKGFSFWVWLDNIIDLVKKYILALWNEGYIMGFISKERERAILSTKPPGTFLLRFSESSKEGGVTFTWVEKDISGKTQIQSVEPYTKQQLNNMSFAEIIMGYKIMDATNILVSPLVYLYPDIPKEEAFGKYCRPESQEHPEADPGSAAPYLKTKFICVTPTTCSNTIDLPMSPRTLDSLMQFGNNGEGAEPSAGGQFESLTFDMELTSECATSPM
Chain of Heat shock factor protein 1 (Homo sapiens) (Q00613 whole entry, looked up): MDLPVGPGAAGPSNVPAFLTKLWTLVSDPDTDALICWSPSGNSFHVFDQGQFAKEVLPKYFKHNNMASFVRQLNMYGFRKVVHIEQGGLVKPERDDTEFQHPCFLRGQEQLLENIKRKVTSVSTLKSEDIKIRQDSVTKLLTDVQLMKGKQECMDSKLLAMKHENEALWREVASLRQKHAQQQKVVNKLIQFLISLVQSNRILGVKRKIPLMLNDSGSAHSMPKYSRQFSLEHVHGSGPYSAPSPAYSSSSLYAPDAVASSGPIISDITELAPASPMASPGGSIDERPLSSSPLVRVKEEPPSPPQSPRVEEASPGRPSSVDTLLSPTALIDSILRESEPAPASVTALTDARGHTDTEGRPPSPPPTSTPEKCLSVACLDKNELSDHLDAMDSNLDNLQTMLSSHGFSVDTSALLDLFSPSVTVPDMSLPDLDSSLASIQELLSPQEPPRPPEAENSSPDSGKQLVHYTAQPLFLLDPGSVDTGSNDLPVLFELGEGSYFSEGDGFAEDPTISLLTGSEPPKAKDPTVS
Chain of Transcription factor Sp1 (Homo sapiens) (P08047 whole entry, looked up): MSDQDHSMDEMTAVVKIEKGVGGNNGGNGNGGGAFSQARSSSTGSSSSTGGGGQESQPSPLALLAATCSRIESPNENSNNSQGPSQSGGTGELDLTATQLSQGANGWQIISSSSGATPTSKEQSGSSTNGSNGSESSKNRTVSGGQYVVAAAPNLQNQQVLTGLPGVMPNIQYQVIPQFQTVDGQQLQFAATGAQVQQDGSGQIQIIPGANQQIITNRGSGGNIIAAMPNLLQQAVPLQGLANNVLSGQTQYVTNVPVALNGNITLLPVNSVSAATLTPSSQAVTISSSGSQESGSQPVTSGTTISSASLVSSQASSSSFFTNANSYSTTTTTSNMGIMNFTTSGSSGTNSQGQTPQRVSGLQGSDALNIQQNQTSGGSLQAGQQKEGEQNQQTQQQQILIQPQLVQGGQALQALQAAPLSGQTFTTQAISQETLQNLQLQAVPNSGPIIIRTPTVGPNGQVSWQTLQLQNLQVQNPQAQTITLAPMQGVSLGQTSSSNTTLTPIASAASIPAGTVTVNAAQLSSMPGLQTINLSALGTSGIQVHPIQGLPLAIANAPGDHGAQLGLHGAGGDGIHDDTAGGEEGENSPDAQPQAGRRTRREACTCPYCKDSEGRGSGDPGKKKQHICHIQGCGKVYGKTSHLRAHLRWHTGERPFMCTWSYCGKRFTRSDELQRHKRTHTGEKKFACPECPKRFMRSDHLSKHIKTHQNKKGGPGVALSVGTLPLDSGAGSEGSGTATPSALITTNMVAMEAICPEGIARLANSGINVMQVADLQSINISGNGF

CC(C)[C@H](C(=O)O[C@H](C#N)c1cccc(Oc2ccccc2)c1)c1ccc(Cl)cc1
active: [8] 9.24 µM | [9] 1.04 µM
not listed: [18] | [19]
inactive: all other assays above

CCOP(=S)(OCC)Oc1ccc([N+](=O)[O-])cc1
active: [7] 50 µM | [9] 9.68 µM | [10] 50 µM | [14] 89.1 µM
not listed: [5] | [6] | [13]
inactive: all other assays above

CCC(=O)Nc1ccc(Cl)c(Cl)c1
active: [9] 50 µM | [14] 50 µM
not listed: [5] | [6] | [10] | [13] | [18]
inactive: all other assays above

CCc1cccc(C)c1N(C(=O)CCl)C(C)COC (stereo not drawn)
active: [8] 7.5 µM | [9] 0.603 µM
not listed: [10] | [11] | [13] | [18] | [19]
inactive: all other assays above

CCOP(=O)(SC(C)CC)N1CCSC1=O (stereo not drawn)
active: [9] 22.9 µM
not listed: [13] | [18]
inactive: all other assays above

CC(C1CC1)C(O)(Cn1cncn1)c1ccc(Cl)cc1 (stereo not drawn)
active: [9] 24.8 µM
not listed: [5] | [6] | [8] | [13] | [18]
inactive: all other assays above

CN(C)C(=O)Nc1cccc(C(F)(F)F)c1
not listed: [6] | [13] | [18]
inactive: all other assays above
